From PubChem BioAssay
An excerpt weighted towards active compounds, which were near 10% of everything screened.
NPR1 antag: Natriuretic polypeptide receptor (hNpr1) antagonism - Primary qHTS. HEK293 hNpr1 GloSensor cGMP, ANP-stimulated luminescence. Potency, µM (top dose mostly 46.3 µM), hits mostly inhibitors. hit rate 1.6% among 76,000. Atrial natriuretic peptide receptor 1 (Homo sapiens), P16066; calls by dose curve; note: nearly all actives have a fitted effect of over 60% in size
Target sequence (P16066 whole entry, looked up): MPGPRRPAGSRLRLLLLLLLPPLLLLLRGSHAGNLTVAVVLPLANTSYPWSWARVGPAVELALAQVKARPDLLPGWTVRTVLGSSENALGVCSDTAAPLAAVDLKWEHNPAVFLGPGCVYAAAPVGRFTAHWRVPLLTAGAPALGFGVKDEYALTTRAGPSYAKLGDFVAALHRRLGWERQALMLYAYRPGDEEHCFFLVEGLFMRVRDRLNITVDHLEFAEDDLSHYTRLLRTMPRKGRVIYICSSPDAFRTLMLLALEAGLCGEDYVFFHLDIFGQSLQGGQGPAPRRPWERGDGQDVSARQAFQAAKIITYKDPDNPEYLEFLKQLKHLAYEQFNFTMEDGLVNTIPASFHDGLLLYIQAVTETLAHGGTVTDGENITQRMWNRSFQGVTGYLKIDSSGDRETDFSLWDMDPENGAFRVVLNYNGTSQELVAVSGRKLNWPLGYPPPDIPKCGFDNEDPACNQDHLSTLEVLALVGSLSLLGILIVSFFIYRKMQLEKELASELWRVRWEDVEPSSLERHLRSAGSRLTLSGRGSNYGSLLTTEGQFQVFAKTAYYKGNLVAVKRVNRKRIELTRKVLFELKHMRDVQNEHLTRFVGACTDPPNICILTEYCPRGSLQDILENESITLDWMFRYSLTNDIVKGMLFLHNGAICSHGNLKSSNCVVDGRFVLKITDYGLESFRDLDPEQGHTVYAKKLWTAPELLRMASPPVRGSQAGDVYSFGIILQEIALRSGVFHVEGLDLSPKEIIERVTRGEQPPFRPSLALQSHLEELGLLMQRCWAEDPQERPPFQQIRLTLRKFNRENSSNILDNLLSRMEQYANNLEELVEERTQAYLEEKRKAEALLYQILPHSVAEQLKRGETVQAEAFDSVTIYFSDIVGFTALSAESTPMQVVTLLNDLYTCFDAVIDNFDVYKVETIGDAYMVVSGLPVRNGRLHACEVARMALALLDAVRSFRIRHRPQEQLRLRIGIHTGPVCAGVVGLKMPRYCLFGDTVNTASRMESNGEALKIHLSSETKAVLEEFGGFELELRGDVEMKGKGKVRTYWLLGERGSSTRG
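HEK293 cells stably expressing human Npr1 and cGMP GloSensor pGS-40F, loaded 2 h with 2% GloSensor reagent, given compound 30 min at room temperature. Luminescence read before and 20 min after 0.1 nM hNppA.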
HEK cytotox: Cytotoxic Profiling in HEK 293 Cell Line of Diverse Libraries Using Quantitative High-Throughput Screening; HEK 293 viability, ATP luminescence (CellTiter-Glo), 48-72 h; Potency, µM (top dose mostly 115 µM), hits mostly inhibitors; hit rate 6.6% among 94,000; note: nearly all actives have a fitted effect of over 60% in size
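qHTS cytotoxicity; HEK 293, 250 cells/well; compound pinned; 48 or 72 hr, 37 degree Celsius, 5% CO2, 95% humidity; CellTiter-Glo, 10 min RT; luminescence (ATP).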
3T3 cytotox: Cytotoxic Profiling in NIH 3T3 Cell Line of Diverse Libraries Using Quantitative High-Throughput Screening; NIH 3T3 viability, CellTiter-Glo ATP luminescence, 48-72 h; Potency, µM (top dose mostly 96.7 µM), most hits filed as inhibitors; hit rate 4.3% among 94,000; note: nearly all actives have a fitted effect of over 55% in size
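Cytotoxicity is measured as loss of cellular ATP: NIH 3T3 cells (400/well) are exposed to compound for 48 or 72 hr at 37 °C, then CellTiter-Glo luminescence is imaged after 10 min at room temperature.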
Luciferase inh: Firefly luciferase inhibition profiling of diverse chemical library using quantitative high-throughput screening; hit rate 2.5% among 76,000; Luciferin 4-monooxygenase (Photinus pyralis), P08659; Potency, µM (titrated, usually from 115 µM), hits mostly inhibitors; purified P. pyralis luciferase, luminescence, biochemical; note: nearly all actives have a fitted effect of over 65% in size
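Luminescence read by CCD imager after adding enzyme (10nM final) to wells holding compound, titrated in qHTS. Substrates 10uM each D-luciferin and ATP; buffer 50mM Tris acetate pH 7.5, 10mM Mg acetate, Tween-20, BSA.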
GPT2 inhibitor: Primary qHTS assay for inhibitors of Glutamate pyruvate transaminase 2 (GPT2). Alanine aminotransferase 2 (Homo sapiens), Q8TD30. Recombinant GPT2, coupled pyruvate oxidase/HRP Amplex Red fluorescence. Potency, µM (titrated, usually from 57.7 µM), usual class: inhibitors. hit rate 0.25% among 100,000; note: nearly all actives have a fitted effect of over 60% in size
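Fluorescence of coupled pyruvate oxidase/HRP/Amplex Red system (50uM Amplex, 30 min, dark) reports pyruvate formed by GPT2. Enzyme reaction: 10ng/uL GPT2, 2mM L-alanine, 250uM a-KG, 30 min room temperature, pH 7.5; 50uM AOA control.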
Large screens that a line does not name were inactive. Unless noted, calls come from the whole dose curve; as a rule, active = well fitted curve in the direction sought with a large enough effect; inconclusive = small, poorly fitted or top-dose-only effect, or another doubt; inactive = no such curve, though single readings can be large; an effect the other way counts as inactive or inconclusive.

CCc1nc2c(c(-c3ccc(Cl)cc3)n1)CN(Cc1ccccc1)CC2	HEK cytotox 17.8µM, 3T3 cytotox 10µM
CN1Cc2sccc2C(c2ccc(O)c(O)c2)C1 (stereo not given)	GPT2 inhibitor 4µM (no result: NPR1 antag, HEK cytotox, 3T3 cytotox, Luciferase inh)
O=C(c1ccc(OC2CCN(Cc3c[nH]c4ccccc34)CC2)cc1)N1CCCCC1	HEK cytotox 22µM, 3T3 cytotox inconclusive
CN1c2cc(C(=O)Nc3ccc(Cl)c(F)c3)ccc2C(=O)N2CCCCCC21 (stereo not given)	HEK cytotox inconclusive, 3T3 cytotox inconclusive, Luciferase inh inconclusive
COc1ccc(CCNC(=O)C2CCCN(c3nccc(Nc4ccccc4F)n3)C2)cc1 (stereo not given)	HEK cytotox inconclusive, 3T3 cytotox inconclusive (no result: NPR1 antag, Luciferase inh)
COc1ccccc1Cn1c(=O)c(C(=O)NCc2cccs2)nc2cccnc21	HEK cytotox inconclusive, 3T3 cytotox inconclusive (no result: NPR1 antag, Luciferase inh)
CCOc1ccc(CC(=O)Nc2cccn3nc(C)nc23)cc1	none
CCOCC1(C)COc2ccc(C(=O)N(C)Cc3ccccc3)cc2N1 (stereo not given)	HEK cytotox inconclusive, 3T3 cytotox inconclusive
Cc1nc(CN2C(=O)OC3(CCN(Cc4ccc(C(C)C)cc4)CC3)C2(C)c2ccccc2)cs1 (stereo not given)	HEK cytotox inconclusive, 3T3 cytotox 45µM
C[C@H]1[C@@H]2[C@H]3OC(=O)[C@@H](C)[C@@H]3CC[C@@]2(C)CC[C@@H]1NC(=O)C1CCCCC1	HEK cytotox 100µM, 3T3 cytotox inconclusive
COc1cccc(C(=O)N(C)Cc2ccccc2C(F)(F)F)c1	HEK cytotox 100µM, 3T3 cytotox inconclusive
CN1CCC(CC(=O)N2CCC3(CC2)CC(CCOc2ccc(F)cc2)CCO3)CC1 (stereo not given)	HEK cytotox inconclusive, 3T3 cytotox inconclusive (no result: NPR1 antag, Luciferase inh)
N#Cc1cccnc1N1CCCC(CO)(CCCc2ccccc2)C1 (stereo not given)	HEK cytotox inconclusive, 3T3 cytotox inconclusive
COc1ccc(-c2cc(N3CCCC(NC(=O)c4ccccc4F)C3)n[nH]2)cc1 (stereo not given)	HEK cytotox inconclusive, 3T3 cytotox inconclusive, Luciferase inh inconclusive, GPT2 inhibitor inconclusive
CN(C)C[C@@H]1CN(Cc2ccccc2)C[C@H]1NC(=O)c1cc(C2CC2)[nH]n1	none
CSc1cccc(NC(=O)N[C@H]2CCN(C(=O)c3cccn3C)[C@@H]2C(=O)N[C@H]2CCCNC2=O)c1	none
CN(C)C[C@@H]1CN(C2CCOCC2)C[C@H]1NC(=O)c1ccc(F)c(Cl)c1	HEK cytotox 79µM, 3T3 cytotox inconclusive
CC1CCC2(CC1)NC(=O)N(CC(=O)Nc1ccc(F)c(Cl)c1)C2=O (stereo not given)	none
O=C(NCCOc1ccccc1)c1cnc2n1CCN(Cc1ccccc1O)CC2	HEK cytotox inconclusive
COCCCn1c(=O)c(C(=O)NCc2ccc(C(F)(F)F)cc2)nc2cccnc21	HEK cytotox inconclusive, 3T3 cytotox inconclusive (no result: NPR1 antag, Luciferase inh)
CCCn1ncnc1C(C)NC(=O)C1CCN(C(=O)C2CC2)CC1 (stereo not given)	none
Cc1ccc(OCCC2CCN(C(=O)c3ccoc3)C2)cc1 (stereo not given)	HEK cytotox inconclusive, 3T3 cytotox inconclusive
O=C(Cc1cccn1-c1cccc(Cl)c1)NCCCN1CCCC1	none
O=C(NCc1ccccc1)c1cn(C2CN(C(=O)Nc3ccc4c(c3)OCCO4)C2)nn1	HEK cytotox 35µM, 3T3 cytotox inconclusive, Luciferase inh inconclusive
CC1=C[C@@H](CC#N)[C@H](C(C)C)C[C@H]1CC(=O)N1CCN(c2cnccn2)CC1	NPR1 antag inconclusive, HEK cytotox inconclusive, 3T3 cytotox inconclusive
COc1ccccc1-c1cnc(Nc2ccc(Cl)cn2)c2c1CCO2	HEK cytotox 63µM, 3T3 cytotox inconclusive, Luciferase inh inconclusive
CN(c1ccccc1)c1ccc2nnc(-c3ccccn3)n2n1	HEK cytotox inconclusive, 3T3 cytotox inconclusive, Luciferase inh inconclusive
